Screening data (PubChem)
A selection: hits, their analogues and other compounds. The true share with any hit is near 5.9%.
ATXN viability = cell viability loss in ATXN counter-screen; S2 cells (HEK-293 line with an ATXN2-luciferase reporter) viability, CellTiter-Fluor protease fluorescence, 24 h; Potency, µM (titrated, usually from 56.7 µM), hits mostly cytotoxic; actives 0.49% (n = 400,000); AID 651635; further: nearly all actives have a fitted effect of over 40% in size
KB-V1 cytotox = KB-V1 MDR subline cytotoxicity; KB-V1 MDR cells viability, CellTiter-Glo, 72 h; actives 3.4% (n = 400,000); AID 1347076; Potency, µM (series often up to 46.1 µM), usual class: cytotoxic; further: on the % scale 0 is the no-effect control and ±100 the full control effect; nearly all actives have a fitted effect of over 60% in size
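KB-V1 cells (P-gp-expressing MDR subline of KB-3-1) in phenol-red-free DMEM with 10% FBS were exposed to library compounds over a concentration series for 72 h at 37 degrees C. Viability read by CellTiter-Glo luminescence; concentration-effect curves fitted after normalization.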
ATXN2 expr inh = ATXN2 expression inhibition | HEK-293 ATXN2-luciferase reporter, luminescence, 24 h | Potency, µM (titrated, usually from 57 µM), for inactives: at the top dose activity change, negative = inhibition, hits mostly inhibitors | actives 0.72% (n = 360,000); further: on the % scale 0 is the no-effect control and ±100 the full control effect; nearly all actives have a fitted effect of over 55% in size
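ATXN2-luciferase reporter cells (luciferase flanked by upstream and downstream ATXN2 gene portions) were treated 24 h at 37 °C with compounds at up to 57 uM. SteadyGlo luminescence gave expression; GF-AFC fluorescence gave viability.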
KB-3-1 cytotox = KB-3-1 parental cell cytotoxicity. KB-3-1 viability, CellTiter-Glo ATP luminescence, 72 h. actives 1.4% (n = 400,000). Potency, µM (series often up to 46.1 µM), actives largely listed as cytotoxic. AID 1347075; further: on the % scale 0 is the no-effect control and ±100 the full control effect; nearly all actives have a fitted effect of over 60% in size
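72 h, 37 °C compound treatment of KB-3-1 parental cells; CellTiter-Glo added, 10 min, luminescence read. Data corrected against DMSO-only plates and normalized before curve fitting.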
HepG2 tox = counter-screen for TGF-b inhibitors: cytotoxicity in HepG2 cells | HepG2 CAGA-GFP viability, ATP luminescence, 18 h | Potency, µM (doses to about 46.1 µM), for inactives: at the top dose activity change, negative = cytotoxicity, usual class: cytotoxic | actives 0.76% (n = 410,000) | AID 588856
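HepG2 CAGA-GFP cells (1000/well, DMEM with 1% FBS) received compound, then TGF-beta at 500 pg/mL final, and were incubated 18 hours at 37 degrees C. Viability was read by CellTiter-Glo luminescence. Media-only wells were set as complete cell-killing and DMSO as no toxicity.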
TGFb inhibitor = inhibitors of TGF-b signaling | AID 588855 | HepG2 CAGA-GFP TGF-b/SMAD3 reporter, GFP fluorescence, 18 h; TGF-beta stimulated, 500 pg/mL final | Potency, µM (top dose mostly 46.1 µM), inactives show at the top dose activity, negative = inhibition, hits mostly inhibitors | actives 1.2% (n = 410,000); further: on the % scale 0 is the no-effect control and ±100 the full control effect; nearly all actives have a fitted effect of over 65% in size
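Read-out: total well GFP (ex488/em500-530) summed from mean per-cell fluorescence. Cells: HEPG2 CAGA-GFP, 1% FBS DMEM, 18 h at 37 degrees C with 500 pg/mL final TGF-beta. Unstimulated wells served as the full-inhibition control; stimulated DMSO wells = 0%.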
* hit, by the source's call; i = inactive; ? = inconclusive; nt = not tested or not shown. The call rests on the fitted dose curve; in most records, active means well fitted curve in the direction sought with a large enough effect; inconclusive means small, poorly fitted or top-dose-only effect, or another doubt; inactive means no such curve, though single readings can be large; an effect the other way counts as inactive or inconclusive. Potency means the concentration at half of the fitted maximal effect.

SMILES	ATXN viability	KB-V1 cytotox	ATXN2 expr inh	KB-3-1 cytotox	HepG2 tox	TGFb inhibitor
CCC1(c2ccccc2)CN(C)C1=O (stereo not given)	i	i	nt	i	-9%	16%
CCc1ccc(NC(=O)c2cc(CN3CCOCC3)on2)cc1	i	i	15%	i	-3%	7%
COCCNC(=S)N1CCN(c2cccc(C)c2C)CC1	i	21µM*	-28%	i	-1%	-27%
CC(C)C(OC(=O)CN1C(=O)COc2ccccc21)C(=O)NC1CCCC1 (stereo not given)	i	6.5µM*	-4%	i	-10%	-14%
Cc1ccc(Sc2ccc(NC(=O)CCl)cc2)cc1C	?	?	32µM*	?	-107%	?
COC(=O)c1nc(-c2ccc(C)cc2)[nH]c1C(C)(C)C	i	i	-12%	i	3%	-30%
CCOc1ccc(-c2nnc3n2N=C(c2ccc(OC)cc2)CS3)cc1	i	i	0%	i	-3%	19%
COc1ccc(CCC(=O)O)cc1	nt	i	nt	i	-3%	2%
CC(C)(C)c1ccc(-c2noc(CCC(N)=O)n2)cc1	i	i	0.32µM*	i	-10%	-12%
CC1(c2ccccc2)CC(C)(C)N2C(=O)C3(C(C#N)=C(N)Oc4cc(O)ccc43)c3cccc1c32 (stereo not given)	?	21µM*	?	i	-100%	?
CCCCCCCCCCCCCCCC[n+]1ccc(/C=N/O)cc1	?	i	?	2.9µM*	-113%	?
CCOc1cccc(C2C(C(=O)c3ccc(C)o3)=C(O)C(=O)N2Cc2ccncc2)c1 (stereo not given)	i	i	2%	i	-3%	4%
COc1cc(/C=N/NC(=O)COc2ccc(Cl)cc2)ccc1OS(=O)(=O)c1ccc(C)cc1	i	16µM*	-8%	i	-17%	-15%
CN1CCc2c(n(CC(O)CNCc3ccccc3)c3ccccc23)C1=O (stereo not given)	i	i	nt	i	-37%	?
Cc1ccc(CNC(=O)NC2COc3ccccc3C2)cc1 (stereo not given)	nt	i	nt	i	1%	?
O=C(NCCC(=O)N1CCN(c2cccc(Cl)c2)CC1)c1ccc(Br)cc1	i	23µM*	-18%	i	-12%	?
Cc1cc(F)ccc1NC(=O)c1csc2c1CCC(C)C2 (stereo not given)	i	i	58%	i	-35%	?
CCCCCCN1C[C@H](n2cc(COC(=O)c3ccccc3)nn2)[C@@H](O)C[C@@H]1c1ccccc1	?	i	0%	i	-93%	?
O=C(NCc1ccccc1)C(=O)NCC1COc2ccccc2O1 (stereo not given)	?	5.2µM*	-14%	i	6%	-3%
COc1ccc(-n2ncc3c(N4CCN(c5cc(C)ccc5C)CC4)ncnc32)cc1	i	i	9%	i	-7%	3%
Cc1cc(C)cc(NC(=O)C2CCN(C(=O)c3cnn(-c4ccccc4)c3-n3cccc3)CC2)c1	?	i	?	i	-23%	?
O=C(NCC(c1cccs1)N1CCOCC1)c1ccc(Cl)s1 (stereo not given)	i	16µM*	-28%	?	-27%	-10%
COc1ccc(NC(=O)CSc2ccc3c(c2)OCCO3)cc1	i	i	2%	i	-12%	0%
CC(=O)c1cccc(N=C2NC(=O)CS2)c1	i	6.5µM*	1%	i	10%	5%
